# Source: PubChem BioAssay (National Center for Advancing Translational Sciences (NCATS))
# Shown are actives, neighbours in structure and some others; about 2.5% of the full set was active somewhere.
# Cruzain inh Det – qHTS Assay for Promiscuous and Specific Inhibitors of Cruzain (with detergent) | purified cruzain, Z-FR-AMC fluorescence, 0.01% Triton | Potency, µM, hits mostly inhibitors | 200,000 tested, 0.43% active; note: nearly all actives have a fitted effect of over 40% in size
# Target sequence (P25779 123-467 limits assumed): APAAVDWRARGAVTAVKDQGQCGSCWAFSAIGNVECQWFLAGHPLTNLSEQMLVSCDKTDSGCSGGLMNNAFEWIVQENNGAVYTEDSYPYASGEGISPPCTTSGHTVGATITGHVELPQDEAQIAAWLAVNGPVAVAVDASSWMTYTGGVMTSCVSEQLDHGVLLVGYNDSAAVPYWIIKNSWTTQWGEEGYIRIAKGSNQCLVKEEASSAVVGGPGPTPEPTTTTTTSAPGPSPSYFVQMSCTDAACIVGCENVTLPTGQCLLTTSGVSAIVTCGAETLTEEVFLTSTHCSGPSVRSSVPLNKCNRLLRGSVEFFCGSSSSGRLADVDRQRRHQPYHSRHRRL
#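 In this qHTS format, compounds are incubated with 1.5 nM cruzain for 15 min at room temperature before 2 uM Z-FR-AMC is added. Release of AMC is followed at 360/450 nm, and progress is taken as the 60 s fluorescence difference.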
# Cruzain inh noDet – qHTS Assay for Promiscuous and Specific Inhibitors of Cruzain (without detergent). 200,000 tested, 2.3% active. AID 1476, 2009. Cruzipain (Trypanosoma cruzi), P25779. Potency, µM, usual class: inhibitors. purified cruzain, Z-FR-AMC fluorescence, no detergent; note: nearly all actives have a fitted effect of over 40% in size
#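 Purified cruzain at 1.5 nM, pre-incubated 15 min with compound at room temperature in 100 mM sodium acetate pH 5.5, 5 mM DTT, 0.00005% Triton X-100. Reaction started with 2 uM Z-FR-AMC; AMC fluorescence increase over 60 s gives rate.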
# Numbers stand for hits; – = inactive; ? = inconclusive. Calls come from the whole dose curve; as a rule, active = well fitted curve in the direction sought with a large enough effect; inconclusive = small, poorly fitted or top-dose-only effect, or another doubt; inactive = no such curve, though single readings can be large; an effect the other way counts as inactive or inconclusive.
SMILES,Cruzain inh Det,Cruzain inh noDet
CCCCn1c(=O)c(C(=O)c2ccccc2)nc2ccccc21,–,–
O=C(CN1CCOCC1)Nc1nc(-c2ccc3c(c2)CCN3S(=O)(=O)c2ccccc2)cs1,–,?
COCCNC(=O)c1ccc(-n2c(-c3ccccc3)cc3c2CCCCC3)cc1,–,–
O=C(CSc1nc2ccccc2[nH]1)Nc1ccccc1F,–,–
CC(=O)N1CC=C2C(C#N)=C(N)C(C#N)(C#N)C(CCc3ccccc3)C2C1 (configuration not stated),–,–
CCOC(=O)c1c(NC(C)=O)c2c3c(sc2n1Cc1nc(-c2ccccc2OCC)oc1C)CCCC3,–,–
CC12C=C(/C=C/CCc3ccco3)C(C)(C1)[C@H](CCc1ccco1)CC2=O (some centres not stated),–,–
COc1cc(Nc2ncc3c(n2)CCN(Cc2cc(Br)cs2)C3)cc(OC)c1,–,25.1µM
CCN1CC=C2C(C#N)=C(N)C(C#N)(C#N)C(CCc3ccccc3)C2C1 (configuration not stated),14.1µM,6.31µM
CNC(=S)N1N=C(c2ccc(C)cc2)CC1c1ccc(Cl)cc1 (configuration not stated),–,–
Cc1ccc(C2CC(=O)N3CN(Cc4ccco4)CSC3=C2C#N)cc1 (configuration not stated),–,–
COc1cccc(NC(=O)CSc2nc3n[nH]c(C)c3c(=N)n2-c2cccc(OC)c2)c1,–,?
CCOc1ccc(C2C(C(=O)Nc3ccccc3C)=C(C)Nc3nnnn32)cc1 (configuration not stated),–,–
Cc1ccc(S(=O)(=O)ON2C(=O)c3cccc4cccc(c34)C2=O)cc1,–,–
O=C(O)c1cccc(C[C@H](Br)C(=O)O)c1,–,–
COc1ccc(-c2nn(-c3ccccc3)cc2/C=N/NC(=O)c2cccc(S(=O)(=O)Nc3ccccc3OC)c2)cc1,–,10µM
COc1ccccc1C(=O)NC(=Nc1nc2ccccc2o1)NC(=O)c1ccccc1OC,–,?
COc1ccc(-c2nc(-c3ccccc3)c(-c3ccccc3)[nH]2)cc1Br,–,3.16µM
O=S(=O)(c1ccc(F)cc1)N1CCN(c2nc(-c3ccc(F)cc3)cs2)CC1,–,10µM
COc1ccc2nc(-c3ccc(N)cc3)[nH]c2c1,28µM,10µM
O=C(O)C(Sc1ccc(Cl)cc1)Sc1ccc(Cl)cc1,–,–
COc1cc(NC(=O)COC(=O)CNC(=O)c2ccc(Cl)cc2)c(C)cc1[N+](=O)[O-],13µM,10µM
Clc1nc(Cl)nc(Cl)n1,–,–
NNC(N)=S,–,–
CCCCCCN(C(=O)CCCCCN1C(=O)NC(c2ccccc2-c2ccccc2)C(C(=O)OCc2ccccc2)=C1C)C(C(=O)NCCCC)c1ccc(OCC(=O)OC)c(C(=O)OC)c1 (configuration not stated),–,–
SMILES,Cruzain inh Det,Cruzain inh noDet
Cc1ccccc1-n1c(SCC(=O)N/N=C/c2c(C)nn(-c3ccccc3)c2C)nc2ccccc2c1=O,–,?
CCC(=O)NCCc1nc2ccccc2[nH]1,–,–
O=C(N/N=C/c1cccc(OC2CSC2)c1)c1ccccc1O,–,10µM
O=c1cc(/N=C/c2coc3c(ccc4ccccc43)c2=O)[nH]c(=S)[nH]1,–,7.9µM
Cc1ccccc1Nc1nc(Nc2ccccc2C)nc(SC2=NCCS2)n1,–,?
COc1ccc(NC(=O)C2CCN(S(=O)(=O)c3cccc(-c4noc(C)n4)c3)CC2)cc1OC,–,–
COc1ccc(-c2nc3scc(CCNS(=O)(=O)c4cccs4)n3n2)cc1,–,–
Cc1sc(NC(=O)Cc2ccc3c(c2)OCO3)nc1-c1ccc2c(c1)CCN2C(=O)c1cccc(F)c1,–,7.9µM
CC1Cc2ccccc2N1Cc1nc2cc(Cl)ccc2c(=O)[nH]1 (configuration not stated),–,25µM
O=C(c1ccccc1)N1CCc2cc(CNS(=O)(=O)c3ccc(Cl)s3)ccc21,–,–
COc1ccc(NS(=O)(=O)c2ccc3[nH]c(=O)ccc3c2)cc1OC,–,–
Brc1ccc(/C=C/C=N/Nc2nc3ccccc3s2)cc1,–,4µM
COc1ccc(NC(=O)CSC2=Nc3ccccc3C3=NC(CC(=O)NCc4ccc(F)cc4)C(=O)N23)cc1 (configuration not stated),–,–
COc1ccc(C2CC(=O)Nc3c2c(C)nn3-c2nncc(-c3ccc(C)cc3)n2)c(OC)c1OC (configuration not stated),–,–
Cc1cc(C(F)(F)F)c(C#N)c(SCC(=O)Nc2nc3cc(Br)ccc3s2)n1,–,20µM
COC(=O)c1c(NC(=O)COC(=O)[C@@H](NS(=O)(=O)c2cccc(Cl)c2)C(C)C)sc2c1CCC2,–,16µM
COC(=O)c1c(NC(=O)c2c(C)noc2C)sc2c1CCCCCC2,–,–
COc1ccc(-c2cc3nc(C)c(CCC(=O)NC(C)c4ccccc4)c(C)n3n2)c(OC)c1 (configuration not stated),–,?
Cc1ccc(C)c(S(=O)(=O)ON2C(=O)c3ccccc3C2=O)c1,12.6µM,10µM
Cc1ccc(C)c(Cn2nnc(C(=O)NCc3ccccc3)c2N)c1,–,–
Cc1ccc(S(=O)(=O)N2CCC(C(=O)Nc3ccc(C)c(Cl)c3)CC2)cc1,?,–
O=C(Nc1nnc(C2CCCCC2)s1)c1ccc(Br)s1,–,25µM
CCCN(C(=O)COc1cc(=O)n(CC)c2ccccc12)c1ccc(C(C)C)cc1,–,?
Cc1ccccc1C(=O)N1CCc2cc(-c3nc(NC(=O)Cc4ccc5c(c4)OCO5)sc3C)ccc21,–,3.2µM
COc1ccc2c(Cc3c4ccccc4cc4ccccc34)cncc2c1O,–,–
SMILES,Cruzain inh Det,Cruzain inh noDet
CCCCCn1c(CNC(=O)c2ccc(F)cc2)nc2ccccc21,–,–
CCn1c(=O)c2c(O)cc(=O)oc2c2ccccc21,–,–
CCN(CC)c1ccc(/C=N/NS(=O)(=O)c2ccc(C)c([N+](=O)[O-])c2)cc1,–,–
C[C@@H]1CC[C@@H]2N(C1)C[C@H]1[C@@](O)([C@H](O)C[C@]3(O)[C@H]4CC[C@H]5[C@]6(O)O[C@]4(C[C@]13O)[C@@]5(C)CC[C@@H]6O)[C@@]2(C)O,–,–
CCOC(=O)CC(NC(=O)CCc1c(C)nc2c(c(C)nn2-c2ccc(C)c(C)c2)c1C)c1ccc(C)cc1 (configuration not stated),–,–
COCCN=C1OC(=O)N2C(=O)C3=C4C(C[C@H]5C(=O)N(CC(=O)OC)C(=O)[C@H]5[C@H]4[C@@]12Cc1ccccc1)[C@H]1C(=O)N(CC(=O)OC)C(=O)[C@H]1[C@H]3C (some centres not stated),–,?
CCCNC(=O)C1CCC(Cn2c(=O)c3sccc3n(CC(=O)NCc3cccc(OC)c3OC)c2=O)CC1 (configuration not stated),–,–
CCCCNc1nc(C)nc2c1nc(-c1ccccc1)n2CCCN1CCCCC1C (configuration not stated),–,–
Cc1ccc(-c2nn3c(-c4cccc(Cl)c4)nnc3s2)cc1,–,?
Cn1c(O)c(N=NC(=O)c2cc(-c3cccs3)nc3ccccc23)c2ccccc21,–,10µM
O=C(CSc1ccc(Cl)cc1)Nc1ccc(-c2nc3ccccc3[nH]2)cc1,?,20µM
Cc1cc2oc(=O)cc(CN3CCOCC3)c2cc1C,–,–
Cc1cccc(CNc2ncncc2-c2ccccc2Cl)c1,–,–
CC(=O)Nc1c(C(=O)Nc2ccccc2F)oc2ccccc12,–,–
Cc1cc(=O)oc2cc(OCC(=O)NCc3ccccn3)ccc12,–,–
CN(C)c1ccc(NC(=O)CSc2nc3ccccc3c(=O)n2C2CCCCC2)cc1,–,12.6µM
CCCCOC(=O)c1ccc(NC(=O)/C(C#N)=C/c2ccc(-c3ccccc3)o2)cc1,–,25µM
Cc1cc(C)c2c(c1)NC(c1cc3c(cc1Br)OCO3)C1CC=CC21 (configuration not stated),–,20µM
